# Data taken from PubChem BioAssay AID1159580 (chemical genetic matrix, 2015).
# About 2,000 (36%) of roughly 5,500 compounds were called active. Roughly 18% stayed inconclusive and do not appear here. Some of the results follow. Unmarked numbers belong to inactive results. No stated cut-off is given here; in the data, active means normalized growth mostly below about 0.91 (no sharp cut-off); inconclusive means no clear call, values can overlap the other calls; inactive means mostly above about 0.92.
# Assay: chemical genetic growth profiling, strain panel (AID 1159580);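 further: tested at 20 µM; growth read once vehicle control cultures reached saturation at 30 °C; 1 = growth at the plate median or of vehicle wells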
# Details: S. cerevisiae deletion strains, growth OD
structure (smiles),measurement,setting,value
CC(C)C1COc2cc3oc(=O)ccc3cc2O1 (stereo unspecified),normalized growth,"locus YBR021W, strain FUR4, stronger effect = lower value",0.0979 (active)
same,normalized growth,"locus YBR229C, strain ROT2, stronger effect = lower value",0.837 (active)
same,normalized growth,"locus YCL029C, strain bik1, stronger effect = lower value",0.616 (active)
same,normalized growth,"locus YDL035C, strain GPR1, stronger effect = lower value",0.389 (active)
same,normalized growth,"locus YDL074C, strain BRE1, stronger effect = lower value",0.287 (active)
same,normalized growth,"locus YDL101C, strain DUN1, stronger effect = lower value",0.293 (active)
same,normalized growth,"locus YDL185W, strain tfp1, stronger effect = lower value",0.874 (active)
same,normalized growth,"locus YDL192W, strain arf1, stronger effect = lower value",0.0841 (active)
same,normalized growth,"locus YDR101C, strain arx1, stronger effect = lower value",0.714 (active)
same,normalized growth,"locus YDR162C, strain NBP2, stronger effect = lower value",0.0569 (active)
same,normalized growth,"locus YDR318W, strain mcm21, stronger effect = lower value",0.546 (active)
same,normalized growth,"locus YDR388W, stronger effect = lower value",0.241 (active)
same,normalized growth,"locus YDR502C, strain sam2, stronger effect = lower value",0.289 (active)
same,normalized growth,"locus YEL061C, strain CIN8, stronger effect = lower value",0.17 (active)
same,normalized growth,"locus YER110C, stronger effect = lower value",0.698 (active)
same,normalized growth,"locus YER155C, strain BEM2, stronger effect = lower value",0.592 (active)
same,normalized growth,"locus YER167W, strain BCK2, stronger effect = lower value",0.503 (active)
same,normalized growth,"locus YGL078C, strain dbp3, stronger effect = lower value",0.976
same,normalized growth,"locus YGL086W, strain mad1, stronger effect = lower value",0.589 (active)
same,normalized growth,"locus YGL248W, strain PDE1, stronger effect = lower value",0.257 (active)
same,normalized growth,"locus YGR078C, strain PAC10, stronger effect = lower value",0.191 (active)
same,normalized growth,"locus YGR135W, strain pre9, stronger effect = lower value",0.366 (active)
same,normalized growth,"locus YGR252W, strain gcn5, stronger effect = lower value",0.209 (active)
same,normalized growth,"locus YHR030C, strain SLT2, stronger effect = lower value",0.0511 (active)
same,normalized growth,"locus YHR079C, strain IRE1 (second series), stronger effect = lower value",0.89 (active)
same,normalized growth,"locus YHR094C, strain hxt1, stronger effect = lower value",0.92 (active)
same,normalized growth,"locus YHR129C, strain ARP1, stronger effect = lower value",0.396 (active)
same,normalized growth,"locus YHR200W, strain rpn10, stronger effect = lower value",0.433 (active)
same,normalized growth,"locus YIL066C, strain RNR3, stronger effect = lower value",0.223 (active)
same,normalized growth,"locus YIL073C, strain SPO22, stronger effect = lower value",0.122 (active)
same,normalized growth,"locus YIL125W, strain kgd1, stronger effect = lower value",0.958
same,normalized growth,"locus YIR030C, strain dcg1, stronger effect = lower value",0.701 (active)
same,normalized growth,"locus YJL095W, strain BCK1, stronger effect = lower value",0.0654 (active)
same,normalized growth,"locus YJL134W, strain LCB3, stronger effect = lower value",0.906 (active)
same,normalized growth,"locus YJL168C, strain set2, stronger effect = lower value",0.834 (active)
same,normalized growth,"locus YJL187C, strain SWE1 (second series), stronger effect = lower value",0.497 (active)
same,normalized growth,"locus YJR043C, strain POL32, stronger effect = lower value",0.218 (active)
same,normalized growth,"locus YJR075W, strain HOC1, stronger effect = lower value",0.688 (active)
same,normalized growth,"locus YKL009W, strain mrt4, stronger effect = lower value",0.916
same,normalized growth,"locus YKL068W, stronger effect = lower value",0.964
same,normalized growth,"locus YKL085W, strain MDH1 (second series), stronger effect = lower value",0.945
same,normalized growth,"locus YKL085W, strain MDH1, stronger effect = lower value",0.945
same,normalized growth,"locus YKR001C, strain vps1, stronger effect = lower value",0.0786 (active)
same,normalized growth,"locus YLR039C, strain RIC1, stronger effect = lower value",0.106 (active)
same,normalized growth,"locus YLR058C, strain SHM2, stronger effect = lower value",0.466 (active)
same,normalized growth,"locus YLR102C, strain apc9, stronger effect = lower value",0.887 (active)
same,normalized growth,"locus YLR262C, strain YPT6, stronger effect = lower value",0.148 (active)
same,normalized growth,"locus YLR268W, strain sec22, stronger effect = lower value",0.443 (active)
same,normalized growth,"locus YLR330W, strain CHS5, stronger effect = lower value",0.0515 (active)
same,normalized growth,"locus YLR342W, strain FKS1 (second series), stronger effect = lower value",0.0669 (active)
same,normalized growth,"locus YLR371W, strain rom2, stronger effect = lower value",0.0882 (active)
same,normalized growth,"locus YLR418C, strain cdc73, stronger effect = lower value",0.125 (active)
same,normalized growth,"locus YML016C, strain PPZ1, stronger effect = lower value",0.381 (active)
same,normalized growth,"locus YML032C, strain rad52, stronger effect = lower value",0.639 (active)
same,normalized growth,"locus YML124C, strain tub3, stronger effect = lower value",0.738 (active)
same,normalized growth,"locus YMR078C, strain ctf18, stronger effect = lower value",0.792 (active)
same,normalized growth,"locus YMR223W, strain ubp8, stronger effect = lower value",0.44 (active)
same,normalized growth,"locus YMR307W, strain GAS1, stronger effect = lower value",0.196 (active)
same,normalized growth,"locus YNL067W, strain RPL9B, stronger effect = lower value",0.711 (active)
same,normalized growth,"locus YNL128W, strain TEP1, stronger effect = lower value",0.348 (active)
same,normalized growth,"locus YNL233W, strain BNI4, stronger effect = lower value",0.285 (active)
same,normalized growth,"locus YNL250W, strain rad50, stronger effect = lower value",0.989
same,normalized growth,"locus YNL271C, strain bni1, stronger effect = lower value",0.728 (active)
same,normalized growth,"locus YNL298W, strain CLA4, stronger effect = lower value",0.754 (active)
same,normalized growth,"locus YNL307C, strain MCK1, stronger effect = lower value",0.157 (active)
same,normalized growth,"locus YNL322C, strain KRE1, stronger effect = lower value",0.0872 (active)
same,normalized growth,"locus YNR052C, strain pop2, stronger effect = lower value",0.145 (active)
same,normalized growth,"locus YOL006C, strain TOP1, stronger effect = lower value",0.152 (active)
same,normalized growth,"locus YOL012C, strain htz1",0.681
same,normalized growth,"locus YOL147C, strain pex11, stronger effect = lower value",0.66 (active)
same,normalized growth,"locus YOR061W, strain CKA2, stronger effect = lower value",0.101 (active)
same,normalized growth,"locus YOR069W, strain VPS5, stronger effect = lower value",0.519 (active)
same,normalized growth,"locus YOR136W, strain idh2, stronger effect = lower value",0.842 (active)
same,normalized growth,"locus YOR144C, strain elg1, stronger effect = lower value",0.843 (active)
same,normalized growth,"locus YOR184W, strain ser1, stronger effect = lower value",0.262 (active)
same,normalized growth,"locus YOR316C, strain cot1, stronger effect = lower value",0.875 (active)
same,normalized growth,"locus YPR119W, strain clb2, stronger effect = lower value",0.336 (active)
same,normalized growth,"locus YPR141C, strain kar3, stronger effect = lower value",0.959
same,normalized growth,"locus YPR163C, strain tif3, stronger effect = lower value",0.703 (active)
same,normalized growth,"locus YPR167C, strain met16, stronger effect = lower value",0.636 (active)
same,normalized growth,"strain wtn01, stronger effect = lower value",0.394 (active)
